# Screening results (PubChem BioAssay)
# Myc binder – c-Myc (human) binding. small molecule microarray, His-c-Myc binding, anti-His fluorescence. calls only. 17,000 tested, 1.5% active. AID 624141;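 active = spot fluorescence over background with P-value below 7% in all four replicate spots, showing protein binding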;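 note: score is binary with 100 for all four spots passing and 0 otherwise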
# p53 mut binder – binders of human mutant p53; small molecule microarray binding, anti-GST fluorescence; calls only; AID 624136; 17,000 tested, 0.4% active;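 active = compounds whose four printed spots each glow above background more than chance allows, each with a p-value under 7%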
# NFkB SMM – binds human NF-kappa-B p105 on microarray; Small molecule microarray, anti-His fluorescence binding; calls only; P19838; AID 624139; 17,000 tested, 1.3% active;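 active = spot fluorescence over background significantly raised, with a chance value under 7% in all four replicate spots of the compound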;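 note: probe protein is his-tagged human p50 processed subunit at 1 µg/ml; raw spot fluorescence signals with no normalization applied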
# p53 PUMA act – re-activators of the mutant p53 pathway | activation, % at 9.98 µM | SW480 PUMA-promoter luciferase, p53 mutant reactivation | 28,000 tested, 1.5% active; in the data active = activation above about 52%
# STAT3 binder – binders of human STAT3 | P40763 | Small molecule microarray, His-STAT3 binding, anti-His fluorescence | calls only | 17,000 tested, 0.2% active | AID 624138;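 active = compounds whose four printed spots each show fluorescence over background unusually high for their array block, chance value under 7%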
# Target sequence (P40763 whole entry, looked up): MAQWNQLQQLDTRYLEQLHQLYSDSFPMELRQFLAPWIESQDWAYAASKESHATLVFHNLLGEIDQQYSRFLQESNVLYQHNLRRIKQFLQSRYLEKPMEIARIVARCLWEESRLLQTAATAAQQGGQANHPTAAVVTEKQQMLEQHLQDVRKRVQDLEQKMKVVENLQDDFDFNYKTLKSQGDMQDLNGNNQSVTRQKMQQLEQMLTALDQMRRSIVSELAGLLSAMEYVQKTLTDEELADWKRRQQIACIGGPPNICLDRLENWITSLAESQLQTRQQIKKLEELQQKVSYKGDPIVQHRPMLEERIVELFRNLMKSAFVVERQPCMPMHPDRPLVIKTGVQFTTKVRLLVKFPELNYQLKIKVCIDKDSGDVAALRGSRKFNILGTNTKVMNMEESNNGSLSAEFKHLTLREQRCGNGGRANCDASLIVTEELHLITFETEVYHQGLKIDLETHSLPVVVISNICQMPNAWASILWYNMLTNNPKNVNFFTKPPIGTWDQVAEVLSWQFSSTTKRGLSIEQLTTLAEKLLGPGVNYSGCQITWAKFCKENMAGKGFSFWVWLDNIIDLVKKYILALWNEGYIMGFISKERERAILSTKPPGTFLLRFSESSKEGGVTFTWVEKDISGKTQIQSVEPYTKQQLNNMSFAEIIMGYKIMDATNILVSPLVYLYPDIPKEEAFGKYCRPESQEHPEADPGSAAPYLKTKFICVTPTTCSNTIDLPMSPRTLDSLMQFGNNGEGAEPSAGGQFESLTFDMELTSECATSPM
# * hit, by the source's call; i = inactive; / = not tested or not shown; + = active, no number. Only some compounds are listed: those with a hit (about 2.6% of all), similar ones and a draw of the others.
SMILES,Myc binder,p53 mut binder,NFkB SMM,p53 PUMA act,STAT3 binder
Cc1noc(C)c1S(=O)(=O)N(C)C[C@@H]1Oc2ccc(NC(=O)c3ccncc3)cc2CC(=O)N([C@@H](C)CO)C[C@@H]1C,i,i,i,2.8,i
COc1ccc(-c2coc3cc(O[C@@H]4O[C@H](CO)[C@@H](O)[C@H](O)[C@H]4O)ccc3c2=O)cc1,i,i,i,11.3,i
C[C@@H]1CN([C@@H](C)CO)C(=O)c2cc(NS(=O)(=O)c3cn(C)cn3)ccc2O[C@H]1CN(C)S(=O)(=O)c1cn(C)cn1,i,i,i,3.2,i
CN1CCN(C(=O)c2nc3ccc(Cl)cc3[nH]2)CC1,i,i,i,56.7*,i
C[C@H]1CN([C@@H](C)CO)C(=O)c2cccc(NS(=O)(=O)c3ccccc3)c2O[C@@H]1CN(C)C(=O)NC1CCCCC1,i,i,i,-2.3,i
CS(=O)(=O)N(CC(=O)Nc1cc(Cl)c(Cl)cc1Cl)C1CCCCC1,/,/,/,-9.0,/
C[C@H](CO)N1C[C@H](C)[C@H](CN(C)C(=O)NC2CCCCC2)OCCCC[C@H](C)Oc2ccc(NC(=O)Cc3ccccc3)cc2C1=O,i,i,i,/,i
CCc1cc2c(SCC(=O)c3ccc(C)cc3)ncnc2s1,/,/,/,64.9*,/
O=C(COc1ccc(S(=O)(=O)NC2CCCCC2)cc1Cl)N1CCOCC1,/,/,/,-8.7,/
CC(Sc1ncnc2sc(-c3ccccc3)cc12)C(=O)Nc1ccccc1C(F)(F)F (centres undefined),/,/,/,43.2,/
CC(=O)Nc1ccc(NC(=O)CN(c2ccc(C)c(Cl)c2)S(C)(=O)=O)cc1,/,/,/,3.5,/
COc1ccc2c(=O)c(-c3ccc(OC)c(OC)c3)coc2c1,i,i,i,123.5*,i
C[C@@H]1CCCCO[C@H](CN(C)S(=O)(=O)c2cccs2)[C@@H](C)CN([C@H](C)CO)C(=O)c2cc(NS(=O)(=O)c3cccs3)ccc2O1,i,i,i,0.8,i
CC1=C(CO)C(=O)OC([C@@H](C)[C@H]2CCC3C4CC=C5C[C@@H](O[C@@H]6O[C@H](CO)[C@@H](O)[C@H](O)[C@H]6O)C[C@H](O)[C@]5(C)C4CC[C@@]32C)C1 (some centres undefined),i,i,i,-5.2,i
C[C@@H]1CCCCO[C@H](CN(C)Cc2ccccc2)[C@@H](C)CN([C@H](C)CO)C(=O)c2cc(NS(=O)(=O)c3cn(C)cn3)ccc2O1,/,/,/,16.7,/
C[C@H](CO)N1C[C@H](C)[C@H](CN(C)S(=O)(=O)c2cccs2)Oc2c(NC(=O)Nc3ccc(C(F)(F)F)cc3)cccc2C1=O,i,i,i,-12.6,i
CC(C)(C)OC(=O)N1C[C@@H]2C(NC(=O)c3nsc(Cl)c3Cl)[C@@H]2C1 (some centres undefined),/,/,/,34.9,/
CCOc1ccccc1CNCc1ccccn1,i,i,i,10.1,i
CC1CCC2(NC1)OC1CC3C4CC=C5CC(O[C@@H]6O[C@H](CO)[C@@H](O[C@@H]7O[C@@H](C)[C@H](O)[C@@H](O)[C@H]7O)[C@H](O)[C@H]6O)CCC5(C)C4CCC3(C)C1C2C (some centres undefined),i,i,+,3.3,i
COc1ccccc1CN1CCN(Cc2cccnc2)CC1,+,i,i,0.7,i
O=C1O[C@H](c2ccccc2)[C@H](c2ccccc2)N2[C@H]1[C@@H](C(=O)N1CCCCCCC1)[C@]1(C(=O)Nc3ccc(C#CC4(O)CCCCCC4)cc31)[C@H]2c1ccccc1OCCO,i,+,i,/,i
CC1(C)CC[C@]2(C(=O)O)CC[C@]3(C)C(=CCC4[C@@]5(C)CC[C@H](O[C@@H]6O[C@H](C(=O)O)[C@@H](O[C@@H]7OC[C@@H](O)[C@H](O)[C@H]7O)[C@H](O)[C@H]6O)C(C)(C)C5CC[C@]43C)C2C1 (some centres undefined),+,i,+,-6.2,i
COc1ccccc1CN1CCN(Cc2ccc(OC)c(OC)c2OC)CC1,i,i,i,-10.3,i
c1ccc(-c2nn3c(C4COc5ccccc5O4)nnc3s2)cc1 (centres undefined),i,i,i,59.0*,i
O=C(COc1ccc([N+](=O)[O-])cc1)Nc1cccc2cccnc12,i,i,i,64.1*,i
SMILES,Myc binder,p53 mut binder,NFkB SMM,p53 PUMA act,STAT3 binder
Cc1nc2ccc(NC(=S)NCCCO)cc2nc1C,+,i,i,25.7,i
Cc1cc(S(=O)(=O)NC2CCCCC2)ccc1OCC(=O)O,+,i,i,-7.9,i
CCCn1nnc(NC(=O)COc2ccccc2Cl)n1,/,/,/,63.7*,/
O=C1O[C@H](c2ccccc2)[C@H](c2ccccc2)N2[C@H]1[C@@H](C(=O)N1CCCCCCC1)[C@]1(C(=O)Nc3ccc(C#CC4=CCCCC4)cc31)[C@H]2c1ccc(OCCO)cc1,+,+,+,/,i
O=C(COc1cccc2ccccc12)Nc1cc([N+](=O)[O-])ccc1O,/,/,/,66.9*,/
Cc1noc(C)c1S(=O)(=O)Nc1ccc2c(c1)C(=O)N([C@H](C)CO)C[C@H](C)[C@@H](CN(C)C(=O)NC(C)C)OCCCC[C@H](C)O2,i,i,+,-5.5,i
Cc1cccc(NC(=O)CCC(=O)O)c1,+,i,i,-6.1,i
Cc1ccc(-c2nnc3c4ccccc4c(C)nn23)cc1S(=O)(=O)N(C)CCO,/,/,/,56.3*,/
O=C(O)C1C2C=CC(C2)C1C(=O)Nc1cccc([N+](=O)[O-])c1 (centres undefined),i,i,i,8.0,i
Cc1ccc(-c2cc(C(=O)NCCCN3CCOCC3)no2)cc1,/,/,/,-10.9,/
CCc1cccc(OCC(=O)Nc2cc([N+](=O)[O-])ccc2O)c1,/,/,/,74.4*,/
COc1ccc(NC(=O)CNS(=O)(=O)c2c(C)cc(C)cc2C)c(OC)c1,/,/,/,-1.5,/
CCOc1ccc(NC(=O)C(C)Sc2ncnc3sc(-c4ccccc4)cc23)cc1 (centres undefined),+,i,i,7.1,i
